In the library only some 8% were active in any assay of this set; here they are far more common.
HCMV antiviral: blocks human cytomegalovirus replication | activity change, negative = inhibition, % at 57.5 µM | HFF cells, HCMV-luciferase reporter, 72 h; hits give low values | AID 1259415 | 410,000 tested, 4.5% active; in the data active = activity change below about -60%; inconclusive = no clear call, values can overlap the other calls; inactive = above about -39%
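Inhibition of viral replication was scored as loss of reporter luminescence in HFFs infected with HCMV-luciferase (MOI 1 PFU/cell) for 72 h; compounds tested at 2 doses, normalized to buffer and Salinomycin controls.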
HCV inh: HCV inhibition; Huh7.5.1 HCVcc-Cre infection, luciferase reporter, 44 h; Potency, µM (series often up to 41.8 µM), usual class: inhibitors; 340,000 tested, 3.4% active; active = well fitted inhibition curve with a large enough effect; inconclusive = small, poorly fitted or top-dose-only effect, or another doubt; inactive = no such curve, though single readings can be large or run the other way
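Infectious HCV cell culture screen: compound-treated cells (1,000/well, pre-plated 4 h) are infected with HCVcc-Cre at roughly 0.5 moi and grown 44 h. Infection is quantified by luciferase signal after 15 min substrate incubation at room temperature.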
Lassa entry inh: blocks Lassa virus binding to or entry into cells | 300,000 tested, 1.2% active | Lassa virus pseudotype entry inhibition, cell reporter | Potency, µM (highest dose often 37.9 µM), hits mostly inhibitors; calls by dose curve; tested in HEK293 cells; note: nearly all actives have a fitted effect of over 50% in size
Marburg entry inh: Marburg virus entry inhibition; AID 540276; 300,000 tested, 1.8% active; Marburg virus pseudotyped entry inhibition, cell reporter; Potency, µM (highest dose often 37.8 µM), most hits filed as inhibitors; calls by dose curve; tested in HEK293 cells
FMDV inh: antivirals against foot and mouth disease virus. FMDV antiviral cell-based qHTS. Potency, µM (series often up to 57.9 µM), usual class: inhibitors. 410,000 tested, 1.2% active; calls by dose curve; tested in HEK293T cells; note: read-out not given here; nearly all actives have a fitted effect of over 45% in size
SARS PLpro yeast: blocks SARS-CoV papain-like protease in a yeast assay; S. cerevisiae expressing SARS-CoV PLpro, growth rescue; Potency, µM (top dose mostly 32.9 µM), most hits filed as activators; 330,000 tested, 0.19% active; calls by dose curve; note: nearly all actives have a fitted effect of over 55% in size
Each line names hits and unclear results; the compound was inactive in the other large screens.

CN(C)C(=O)c1cnc(-c2ccccc2)nc1-c1ccccc1	HCMV antiviral -62, Marburg entry inh inconclusive
CN(C)CCNC(=O)C(=O)NCC(c1cccnc1)N1CCN(c2ccccc2)CC1 (stereo not drawn)	none (no result: HCV inh, Marburg entry inh, SARS PLpro yeast)
CC1CC(C)C[N+](=C2C=C(N3CCCC3)CC(C)(C)C2)C1 (stereo not drawn)	HCMV antiviral -102, HCV inh 3.5µM, FMDV inh inconclusive (no result: Lassa entry inh, Marburg entry inh)
O=C(Nc1cc(C(=O)Nc2ccc(S(=O)(=O)O)cc2S(=O)(=O)O)cc(C(=O)Nc2ccc(S(=O)(=O)O)cc2S(=O)(=O)O)c1)Nc1cc(C(=O)Nc2ccc(S(=O)(=O)O)cc2S(=O)(=O)O)cc(C(=O)Nc2ccc(S(=O)(=O)O)cc2S(=O)(=O)O)c1	Marburg entry inh 13µM (no result: HCMV antiviral, HCV inh, Lassa entry inh, SARS PLpro yeast)
CSc1ncc(Cl)c(C(=O)N(Cc2ccc(N(C)C)cc2)Cc2ccco2)n1	none (no result: HCV inh, SARS PLpro yeast)
CCCCCCN1C[C@@H](n2cc(COC(=O)c3ccccc3)nn2)[C@H](O)C[C@@H]1c1ccccc1	HCMV antiviral -103 (no result: HCV inh, Lassa entry inh, Marburg entry inh, SARS PLpro yeast)
COc1ccc(C(=O)OCc2cc(C)ccc2C)cc1S(=O)(=O)N1CCCC1	HCV inh inconclusive, Lassa entry inh inconclusive
CCN(CC)S(=O)(=O)c1cccc(-c2nnc(SCc3nc4ccccc4s3)o2)c1	HCV inh 7.1µM, Lassa entry inh inconclusive, Marburg entry inh inconclusive
COc1ccc(Cn2c(=O)[nH]c3cc(C(=O)N4CCN(c5ccccc5F)CC4)ccc3c2=O)cc1	HCV inh inconclusive (no result: Lassa entry inh)
C[C@H](NC(=O)[C@H]1N2C(=O)c3ccccc3C2SC1(C)C)C(=O)N1CCC[C@H]1C(=O)O (stereo partly drawn)	HCV inh 1µM (no result: Lassa entry inh, Marburg entry inh)
CCCC(=O)NC(c1ccco1)c1cc([N+](=O)[O-])c2cccnc2c1O (stereo not drawn)	HCMV antiviral -63.8, Lassa entry inh inconclusive, Marburg entry inh inconclusive, SARS PLpro yeast inconclusive
Cc1ccccc1NC(=O)c1ccc(-c2ccc(Cl)cc2Cl)o1	HCV inh 13µM
CCOC(=O)c1sc(NC(=O)Nc2ccccc2Cl)cc1C	HCMV antiviral -73.8, HCV inh inconclusive, Lassa entry inh 7.94µM, Marburg entry inh inconclusive
O=C(Nc1ccncc1)C1CCN(S(=O)(=O)c2cccs2)CC1	none
CCOc1ccc(NC(=O)CC2Nc3cccc4cccc(c34)NC2=O)cc1 (stereo not drawn)	Marburg entry inh inconclusive (no result: HCV inh, SARS PLpro yeast)
CCCOc1ccccc1C1NC(=O)NC(C)=C1C(=O)OCc1ccccc1 (stereo not drawn)	HCMV antiviral inconclusive, HCV inh inconclusive, Marburg entry inh inconclusive, FMDV inh inconclusive
Cc1ccc(-n2ncc3c(N4CCCCC4)ncnc32)cc1	HCMV antiviral -100.5, Lassa entry inh inconclusive, FMDV inh inconclusive (no result: HCV inh, Marburg entry inh, SARS PLpro yeast)
Cc1cccc(C(=O)Nc2ccccc2OCc2cc(=O)n3ccccc3n2)c1	none (no result: HCV inh, Marburg entry inh, SARS PLpro yeast)
Cc1cccc(CCNC(=O)c2cc3ccccn3n2)c1	none (no result: HCV inh, Marburg entry inh, SARS PLpro yeast)
C#CCNc1ccc2c(c1)OC[C@H](C)NS2(=O)=O	none (no result: HCMV antiviral, HCV inh, Marburg entry inh, FMDV inh, SARS PLpro yeast)
COc1cc(-c2cnc3c(NC=O)cc(-c4cccc(C(F)(F)F)c4)cn23)cc(OC)c1OC	HCMV antiviral -67, FMDV inh 20µM (no result: HCV inh, Lassa entry inh, Marburg entry inh, SARS PLpro yeast)
O=P1(c2ccccc2)Nc2ccccc2N1c1ccccc1 (stereo not drawn)	HCMV antiviral -64 (no result: SARS PLpro yeast)
COc1ccc(Cl)cc1NC(=O)CSc1nc2ccccc2nc1N1CCCCC1	Marburg entry inh inconclusive (no result: HCV inh, SARS PLpro yeast)
O=C(c1ccc2c(c1)OCCO2)C1CCN(C(=O)c2ccc(F)cc2)CC1	HCV inh inconclusive, FMDV inh inconclusive
Cn1cnc([N+](=O)[O-])c1Sc1nc(N)nc2c1ncn2C1CC(O)C(CO)O1 (stereo not drawn)	HCMV antiviral -82, HCV inh inconclusive, Lassa entry inh inconclusive, Marburg entry inh inconclusive, FMDV inh inconclusive (no result: SARS PLpro yeast)
CN(C)c1ccc(N=Nc2ccccc2C(=O)OCC(=O)Nc2ccccc2C(F)(F)F)cc1	HCMV antiviral -75
COc1ccc2c(c1)CCC(=O)C(C)CCO2 (stereo not drawn)	none (no result: HCV inh, Lassa entry inh, Marburg entry inh, FMDV inh, SARS PLpro yeast)
O=[N+]([O-])c1ccc(-c2ccc(S(=O)(=O)NCCN3CCCC3)cc2)cc1	HCMV antiviral -71, HCV inh 10µM, Lassa entry inh inconclusive, Marburg entry inh 18µM
CCOC(=O)N1CCC(NC(=O)c2cnc3n(c2=O)CCS3)CC1	HCMV antiviral -60.7 (no result: Lassa entry inh, Marburg entry inh)
O=C(Nc1ccccc1)Nc1nnc(SCC(=O)N2CCCCC2)s1	Lassa entry inh inconclusive, FMDV inh inconclusive (no result: HCV inh, Marburg entry inh, SARS PLpro yeast)
COc1ccccc1-c1nc(C#N)c(N2CCN(Cc3ccccc3)CC2)o1	HCV inh 11µM, FMDV inh inconclusive
Cc1cccc(N2CCN(C(=O)c3ccc(Cl)c(S(=O)(=O)NCc4ccco4)c3)CC2)c1C	HCV inh 10µM, Marburg entry inh inconclusive, FMDV inh inconclusive
COc1ccccc1-c1ccnc(-n2ncc(C(=O)NCc3ccncc3)c2C)n1	none (no result: HCMV antiviral, HCV inh, Lassa entry inh, Marburg entry inh, SARS PLpro yeast)
CC(=O)OCCCNc1cc(Sc2ccc(C)cc2)c2nonc2c1[N+](=O)[O-]	Lassa entry inh inconclusive, Marburg entry inh inconclusive, FMDV inh inconclusive
CCOc1ccccc1Nc1ncnc2ccc(Br)cc12	HCV inh 22µM, Marburg entry inh inconclusive
Cn1ncc2c(N3CCN(c4cccc(Cl)c4)CC3)ncnc21	Lassa entry inh inconclusive, FMDV inh 15.8µM (no result: HCV inh, Marburg entry inh, SARS PLpro yeast)
CC(C)(C)c1ccc(-c2noc(CCC(=O)Nc3cccnc3)n2)cc1	HCMV antiviral -75, HCV inh inconclusive, Lassa entry inh inconclusive, Marburg entry inh inconclusive
CCN(CC)S(=O)(=O)c1cccc(-c2nnc(-c3ccc(C)cc3)o2)c1	HCV inh inconclusive
CC(=O)Nc1ccc(S(=O)(=O)N2CCN(C(C)CCc3ccccc3)CC2)cc1 (stereo not drawn)	Lassa entry inh 16µM, Marburg entry inh 13µM
C=C1C[C@@]2(C)CCCC3=CC(=O)C=C[C@@]32c2ccc(OC)c(OC)c21	none (no result: HCV inh, Lassa entry inh, Marburg entry inh, FMDV inh, SARS PLpro yeast)
Cc1ccc(C(=O)Nc2cccc(S(=O)(=O)N3CCCCC3)c2)cc1S(=O)(=O)N1CCOCC1	HCV inh 8.9µM, FMDV inh inconclusive (no result: Lassa entry inh, Marburg entry inh, SARS PLpro yeast)
CCN(c1ccccc1)c1nnc(NC(=O)Nc2ccc(Br)cc2F)s1	Marburg entry inh inconclusive (no result: HCV inh, SARS PLpro yeast)
CN(c1ccc(OCC(=O)Nc2ccccc2C(=O)O)cc1)S(=O)(=O)c1ccc(Cl)cc1	HCMV antiviral -82, Lassa entry inh 3.2µM, Marburg entry inh 3.5µM
COc1ccc(C(=O)C(Nc2ccccc2)C(=O)Nc2ccc3ccccc3c2)cc1 (stereo not drawn)	none (no result: HCV inh, Lassa entry inh, Marburg entry inh, FMDV inh, SARS PLpro yeast)
Cc1ccc(NC(=O)CSCC(=O)N=c2sccn2C)cc1	none
CCn1c(C(=O)NCc2ccccc2Cl)cc2sc(Cl)cc21	HCMV antiviral inconclusive, Marburg entry inh inconclusive (no result: HCV inh, Lassa entry inh, SARS PLpro yeast)
O=C(C[C@H]1CC[C@@H]2[C@H](COC[C@@H](O)CN2C(=O)C2CC2)O1)NCc1ccccc1Cl	none (no result: HCV inh, Lassa entry inh, Marburg entry inh, SARS PLpro yeast)
O=c1c2sc(-c3ccccc3)cc2nc2n1CCCCC2	HCMV antiviral inconclusive, Marburg entry inh inconclusive
O=C(CSc1nc2nccnc2c(=O)n1CCc1c[nH]c2ccccc12)Nc1ccc(F)cc1	HCMV antiviral -63 (no result: HCV inh, Marburg entry inh, SARS PLpro yeast)
CC1(C)CC(=O)C=C(N2CCNCC2)C1	none
c1ccc(CCn2nnnc2C(c2cccnc2)N2CCN(c3ccccc3)CC2)cc1 (stereo not drawn)	HCMV antiviral -64, Lassa entry inh inconclusive, Marburg entry inh inconclusive (no result: FMDV inh)
O=C(c1cnn2c1NC(c1ccc(Br)cc1)CC2C(F)(F)F)N1CCN2CCCC2C1 (stereo not drawn)	HCV inh inconclusive, Lassa entry inh inconclusive, Marburg entry inh inconclusive
O=C(Nc1ccc(Br)c(C(F)(F)F)c1)c1ccccc1	HCMV antiviral -90, Lassa entry inh inconclusive
Cc1cc(C)c(NC(=O)C2CCN(c3nnc(C)c4c(C)n(-c5ccccc5)nc34)CC2)c(C)c1	none (no result: HCV inh, Marburg entry inh, SARS PLpro yeast)

Compound activity deposited in PubChem BioAssay by National Center for Advancing Translational Sciences (NCATS).
